From ChEMBL document CHEMBL1961873, “Compounds: GSK PKIS; Assays: Nanosyn kinase panel” (2012)

Key:
[1] = target: Serine/threonine-protein kinase pim-2 (Homo sapiens) (UniProt Q9P1W9); details: at 1 µM;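 note: each value is a mean of the inhibition measurements against the kinase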
[2] = target: Serine/threonine-protein kinase pim-3 (Homo sapiens) (UniProt Q86V86); details: at 0.1 µM
[3] = target: Serine/threonine-protein kinase pim-3 (Homo sapiens) (UniProt Q86V86); details: at 1 µM
[4] = target: T1, MAP kinase-activated protein kinase 5 (Homo sapiens) (UniProt Q8IW41); details: at 0.1 µM
T1 sequence (whole entry): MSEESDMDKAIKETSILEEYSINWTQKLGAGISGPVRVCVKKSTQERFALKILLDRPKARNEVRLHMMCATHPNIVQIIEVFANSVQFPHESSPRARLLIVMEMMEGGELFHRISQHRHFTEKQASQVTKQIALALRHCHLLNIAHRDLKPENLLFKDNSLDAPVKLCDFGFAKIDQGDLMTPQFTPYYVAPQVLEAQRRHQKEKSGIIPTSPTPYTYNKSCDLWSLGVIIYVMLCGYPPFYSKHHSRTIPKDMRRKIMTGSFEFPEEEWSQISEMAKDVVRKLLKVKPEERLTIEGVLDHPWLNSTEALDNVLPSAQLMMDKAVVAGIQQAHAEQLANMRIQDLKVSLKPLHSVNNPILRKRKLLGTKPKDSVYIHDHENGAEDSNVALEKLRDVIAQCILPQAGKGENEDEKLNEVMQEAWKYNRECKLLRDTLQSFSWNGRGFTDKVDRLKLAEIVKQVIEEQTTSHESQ

[5] = target: T1, MAP kinase-activated protein kinase 5 (Homo sapiens); details: at 1 µM
[6] = target: Serine/threonine-protein kinase SIK1 (Homo sapiens) (UniProt P57059); details: at 0.1 µM
Chain of Serine/threonine-protein kinase SIK1 (Homo sapiens) (P57059 whole entry): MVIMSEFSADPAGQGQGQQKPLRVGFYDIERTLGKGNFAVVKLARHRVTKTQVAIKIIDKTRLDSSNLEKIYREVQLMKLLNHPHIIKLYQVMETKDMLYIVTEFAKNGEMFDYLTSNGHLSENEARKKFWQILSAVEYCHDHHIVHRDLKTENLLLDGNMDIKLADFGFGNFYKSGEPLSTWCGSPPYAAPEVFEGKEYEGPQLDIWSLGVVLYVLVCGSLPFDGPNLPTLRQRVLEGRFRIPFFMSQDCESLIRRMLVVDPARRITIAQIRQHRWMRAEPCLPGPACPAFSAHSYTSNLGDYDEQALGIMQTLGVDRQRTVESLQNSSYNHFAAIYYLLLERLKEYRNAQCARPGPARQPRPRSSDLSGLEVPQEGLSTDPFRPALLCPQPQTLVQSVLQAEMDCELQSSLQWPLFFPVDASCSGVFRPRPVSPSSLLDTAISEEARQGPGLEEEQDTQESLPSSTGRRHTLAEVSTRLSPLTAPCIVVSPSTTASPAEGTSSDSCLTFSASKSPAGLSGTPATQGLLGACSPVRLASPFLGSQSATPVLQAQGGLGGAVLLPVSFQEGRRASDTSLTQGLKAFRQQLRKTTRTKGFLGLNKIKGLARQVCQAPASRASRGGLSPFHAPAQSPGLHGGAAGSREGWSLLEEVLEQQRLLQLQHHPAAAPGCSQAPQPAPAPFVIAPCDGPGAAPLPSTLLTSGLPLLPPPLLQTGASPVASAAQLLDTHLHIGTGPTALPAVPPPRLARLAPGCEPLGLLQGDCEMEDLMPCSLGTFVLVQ

[7] = target: Serine/threonine-protein kinase SIK1 (Homo sapiens) (UniProt P57059); details: at 1 µM
[8] = target: Serine/threonine-protein kinase SIK2 (Homo sapiens) (UniProt Q9H0K1); details: at 0.1 µM
Chain of Serine/threonine-protein kinase SIK2 (Homo sapiens) (Q9H0K1 whole entry, looked up): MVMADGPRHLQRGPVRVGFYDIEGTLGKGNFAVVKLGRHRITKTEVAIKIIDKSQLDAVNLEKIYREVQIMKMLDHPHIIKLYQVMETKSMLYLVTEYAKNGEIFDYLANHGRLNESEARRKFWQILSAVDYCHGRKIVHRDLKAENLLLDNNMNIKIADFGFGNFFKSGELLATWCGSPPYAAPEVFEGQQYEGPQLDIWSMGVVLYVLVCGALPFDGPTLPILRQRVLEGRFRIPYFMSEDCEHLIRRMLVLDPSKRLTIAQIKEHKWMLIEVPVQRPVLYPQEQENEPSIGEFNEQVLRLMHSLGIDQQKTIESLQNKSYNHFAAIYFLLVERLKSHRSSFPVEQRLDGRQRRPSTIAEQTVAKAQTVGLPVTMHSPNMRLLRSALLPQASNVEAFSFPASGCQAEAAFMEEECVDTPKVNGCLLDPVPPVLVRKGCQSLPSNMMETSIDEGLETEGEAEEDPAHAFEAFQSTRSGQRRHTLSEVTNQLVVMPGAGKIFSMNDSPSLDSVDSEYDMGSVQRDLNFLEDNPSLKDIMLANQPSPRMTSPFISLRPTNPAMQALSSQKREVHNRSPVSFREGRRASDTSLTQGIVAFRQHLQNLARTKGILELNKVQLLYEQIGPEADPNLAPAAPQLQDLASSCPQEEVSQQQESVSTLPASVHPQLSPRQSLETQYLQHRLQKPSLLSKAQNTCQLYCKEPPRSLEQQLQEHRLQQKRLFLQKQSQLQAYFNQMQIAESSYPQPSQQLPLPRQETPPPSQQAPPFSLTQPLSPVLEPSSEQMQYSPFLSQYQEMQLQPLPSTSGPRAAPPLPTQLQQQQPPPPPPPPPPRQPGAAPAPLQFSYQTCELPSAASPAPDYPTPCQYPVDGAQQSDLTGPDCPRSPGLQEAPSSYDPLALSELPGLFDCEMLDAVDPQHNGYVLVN

[9] = target: Serine/threonine-protein kinase SIK2 (Homo sapiens) (UniProt Q9H0K1); details: at 1 µM
[10] = target: T2, Serine/threonine-protein kinase TBK1 (Homo sapiens) (UniProt Q9UHD2); details: at 0.1 µM
T2 sequence (whole entry): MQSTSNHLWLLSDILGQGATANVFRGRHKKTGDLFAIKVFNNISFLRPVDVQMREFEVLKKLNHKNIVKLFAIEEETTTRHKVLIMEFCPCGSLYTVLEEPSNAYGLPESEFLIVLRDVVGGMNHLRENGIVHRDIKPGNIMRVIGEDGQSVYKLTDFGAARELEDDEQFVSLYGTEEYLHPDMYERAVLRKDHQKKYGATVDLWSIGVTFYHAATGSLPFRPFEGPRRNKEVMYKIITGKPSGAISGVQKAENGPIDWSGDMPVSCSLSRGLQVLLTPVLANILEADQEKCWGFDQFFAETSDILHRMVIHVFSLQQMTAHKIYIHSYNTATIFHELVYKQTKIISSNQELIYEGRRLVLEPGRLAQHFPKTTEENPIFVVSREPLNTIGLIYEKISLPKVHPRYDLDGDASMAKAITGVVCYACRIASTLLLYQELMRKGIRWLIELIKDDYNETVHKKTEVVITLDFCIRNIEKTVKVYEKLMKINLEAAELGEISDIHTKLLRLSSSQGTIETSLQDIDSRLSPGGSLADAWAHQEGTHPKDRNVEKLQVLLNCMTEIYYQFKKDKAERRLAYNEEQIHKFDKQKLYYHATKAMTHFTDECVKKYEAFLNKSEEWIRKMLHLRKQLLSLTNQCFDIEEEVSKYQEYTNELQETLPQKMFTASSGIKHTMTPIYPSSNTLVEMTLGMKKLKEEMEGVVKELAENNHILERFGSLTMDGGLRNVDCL

[11] = target: T2, Serine/threonine-protein kinase TBK1 (Homo sapiens); details: at 1 µM
[12] = target: T3, Testis-specific serine/threonine-protein kinase 1 (Homo sapiens) (UniProt Q9BXA7); details: at 0.1 µM
T3 sequence (whole entry): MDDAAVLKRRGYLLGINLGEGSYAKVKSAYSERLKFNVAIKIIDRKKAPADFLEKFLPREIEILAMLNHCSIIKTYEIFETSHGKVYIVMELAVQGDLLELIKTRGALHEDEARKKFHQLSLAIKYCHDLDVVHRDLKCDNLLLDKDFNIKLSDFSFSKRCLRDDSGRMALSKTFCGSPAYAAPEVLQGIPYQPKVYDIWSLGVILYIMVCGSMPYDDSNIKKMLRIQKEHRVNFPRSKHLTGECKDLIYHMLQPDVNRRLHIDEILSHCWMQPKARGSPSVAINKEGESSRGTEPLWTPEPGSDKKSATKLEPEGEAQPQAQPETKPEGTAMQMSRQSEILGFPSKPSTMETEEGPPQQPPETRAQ

[13] = target: T3, Testis-specific serine/threonine-protein kinase 1 (Homo sapiens); details: at 1 µM
[14] = target: T4, Testis-specific serine/threonine-protein kinase 2 (Homo sapiens) (UniProt Q96PF2); details: at 0.1 µM
T4 sequence (whole entry): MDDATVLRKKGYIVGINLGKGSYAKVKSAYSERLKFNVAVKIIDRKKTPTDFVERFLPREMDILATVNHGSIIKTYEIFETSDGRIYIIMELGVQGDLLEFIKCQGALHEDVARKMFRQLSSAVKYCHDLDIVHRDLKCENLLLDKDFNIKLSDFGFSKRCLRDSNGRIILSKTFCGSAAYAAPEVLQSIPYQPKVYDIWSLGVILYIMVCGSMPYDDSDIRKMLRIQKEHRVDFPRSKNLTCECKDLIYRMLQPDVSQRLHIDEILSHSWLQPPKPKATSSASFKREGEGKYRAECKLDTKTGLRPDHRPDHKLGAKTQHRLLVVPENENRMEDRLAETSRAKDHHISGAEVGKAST

[15] = target: T4, Testis-specific serine/threonine-protein kinase 2 (Homo sapiens); details: at 1 µM
[16] = target: Casein kinase I isoform alpha (Homo sapiens) (UniProt P48729); details: at 0.1 µM
Chain of Casein kinase I isoform alpha (Homo sapiens) (P48729 2-337 limits assumed): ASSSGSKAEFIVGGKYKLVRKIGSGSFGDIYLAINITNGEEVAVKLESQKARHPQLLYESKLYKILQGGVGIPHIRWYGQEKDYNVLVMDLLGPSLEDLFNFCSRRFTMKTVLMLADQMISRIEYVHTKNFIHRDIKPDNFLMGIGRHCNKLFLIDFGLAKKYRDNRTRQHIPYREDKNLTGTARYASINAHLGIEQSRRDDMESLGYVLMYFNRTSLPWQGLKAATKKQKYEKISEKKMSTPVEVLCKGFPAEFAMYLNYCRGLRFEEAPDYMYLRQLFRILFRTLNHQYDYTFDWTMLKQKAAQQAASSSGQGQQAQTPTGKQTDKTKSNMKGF

[17] = target: Casein kinase I isoform alpha (Homo sapiens) (UniProt P48729); details: at 1 µM
[18] = target: Casein kinase I isoform gamma-1 (Homo sapiens) (UniProt Q9HCP0); details: at 0.1 µM
Chain of Casein kinase I isoform gamma-1 (Homo sapiens) (Q9HCP0 whole entry, looked up, canonical isoform): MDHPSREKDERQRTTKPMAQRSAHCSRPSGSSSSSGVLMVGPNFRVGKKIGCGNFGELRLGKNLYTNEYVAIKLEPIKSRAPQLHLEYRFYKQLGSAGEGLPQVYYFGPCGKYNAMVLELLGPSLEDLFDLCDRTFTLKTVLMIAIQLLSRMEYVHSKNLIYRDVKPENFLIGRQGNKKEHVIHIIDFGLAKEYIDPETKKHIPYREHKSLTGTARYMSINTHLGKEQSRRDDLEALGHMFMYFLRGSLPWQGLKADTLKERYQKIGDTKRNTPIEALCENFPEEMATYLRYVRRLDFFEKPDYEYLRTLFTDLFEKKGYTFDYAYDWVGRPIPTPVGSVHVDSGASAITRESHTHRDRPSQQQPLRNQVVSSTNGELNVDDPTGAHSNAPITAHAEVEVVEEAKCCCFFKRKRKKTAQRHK

[19] = target: Casein kinase I isoform gamma-1 (Homo sapiens) (UniProt Q9HCP0); details: at 1 µM
[20] = target: Casein kinase I isoform gamma-2 (Homo sapiens) (UniProt P78368); details: at 0.1 µM;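 note: values are mean inhibition figures reported as part of the GSK PKIS dataset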
Chain of Casein kinase I isoform gamma-2 (Homo sapiens) (P78368 whole entry, looked up, canonical isoform): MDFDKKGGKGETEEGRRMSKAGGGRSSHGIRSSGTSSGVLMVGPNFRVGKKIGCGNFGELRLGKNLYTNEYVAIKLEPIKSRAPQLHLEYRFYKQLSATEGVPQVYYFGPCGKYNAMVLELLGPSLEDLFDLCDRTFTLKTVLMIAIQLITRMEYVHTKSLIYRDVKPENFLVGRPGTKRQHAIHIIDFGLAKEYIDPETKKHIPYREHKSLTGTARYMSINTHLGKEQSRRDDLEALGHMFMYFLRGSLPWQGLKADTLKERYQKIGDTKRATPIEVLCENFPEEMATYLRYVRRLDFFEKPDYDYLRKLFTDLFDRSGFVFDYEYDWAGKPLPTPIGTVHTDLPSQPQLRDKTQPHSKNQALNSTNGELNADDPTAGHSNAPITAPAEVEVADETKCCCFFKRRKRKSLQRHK

Chain of Serine/threonine-protein kinase pim-2 (Homo sapiens) (Q9P1W9 whole entry, looked up): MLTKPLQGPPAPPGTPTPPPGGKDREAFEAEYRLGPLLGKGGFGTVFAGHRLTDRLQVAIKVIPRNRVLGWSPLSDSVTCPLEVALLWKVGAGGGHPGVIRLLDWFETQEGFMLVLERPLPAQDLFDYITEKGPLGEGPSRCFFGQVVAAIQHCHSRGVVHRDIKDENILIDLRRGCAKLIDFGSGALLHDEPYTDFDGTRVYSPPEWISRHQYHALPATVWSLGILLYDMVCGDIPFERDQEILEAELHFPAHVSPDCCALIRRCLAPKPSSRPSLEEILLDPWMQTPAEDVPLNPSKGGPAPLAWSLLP

Structure (SMILES) | inhibition [1] [%] | inhibition [2] [%] | inhibition [3] [%] | inhibition [4] [%] | inhibition [5] [%] | inhibition [6] [%] | inhibition [7] [%] | inhibition [8] [%] | inhibition [9] [%] | inhibition [10] [%] | inhibition [11] [%] | inhibition [12] [%] | inhibition [13] [%] | inhibition [14] [%] | inhibition [15] [%] | inhibition [16] [%] | inhibition [17] [%] | inhibition [18] [%] | inhibition [19] [%] | inhibition [20] [%]
N#Cc1c(NC(=O)CN2CCOCC2)sc2c1CCCC2 | 1.1 | 0.45 | 1.12 | 1.41 | 2.49 | 0.17 | 6.91 | 5.2 | 8.69 | 1.76 | 4.24 | -0.56 | 3.34 | 1.22 | 2.29 | 6.79 | 6.01 | 3.78 | 5.69 | 3.2
CCOc1ccc2c(-c3ccnc(Nc4cccc(C(F)(F)F)c4)n3)cnn2n1 | -0.33 | -1.1 | -1.96 | 0.3 | -0.41 | 2.46 | 3.82 | 2.86 | 3.43 | 2.13 | 13.1 | 2.69 | 3.46 | 0.15 | 0.22 | 0.42 | 0.35 | 2.16 | 3.1 | 2.06
CC(=O)NCc1cccc(C#Cc2cncnc2Nc2ccc(OCc3cccc(F)c3)c(Cl)c2)c1 | 0.6 | -0.57 | -1.13 | 0 | 0.14 | 1.32 | 2.96 | -1.4 | 5.8 | -0.27 | 4.8 | 1.79 | 2.15 | 0.5 | 1.59 | -1.4 | -0.4 | 0.6 | 0.01 | -0.69
COC(=O)c1sc(-n2cnc3cc(OC)c(OC)cc32)cc1OCc1ccccc1C(F)(F)F | -0.34 | -1.72 | -2.84 | 2.02 | -0.15 | 6.13 | 24.6 | 5.85 | 15.2 | 3.44 | 28.6 | 3.74 | 4.56 | 2.04 | 1.18 | -3.52 | 1.68 | 4.13 | 4.8 | 2.8
COc1cc(/C=N/Nc2ncnc3[nH]ncc23)ccc1O | 4.24 | 2.9 | 21.5 | 1.2 | 2.2 | 2.8 | 26.7 | 8.34 | 33.1 | 4.18 | 21.1 | 4.57 | 11.6 | 3.14 | 1.44 | 3.78 | 13.7 | 3.68 | 19 | 4.88
N#Cc1c(NC(=O)c2ccc(F)cc2)sc2c1CCCC2 | -0.05 | 0.71 | 1.6 | 0.52 | -0.3 | 1.57 | 3.96 | -1.57 | 8.23 | 0.78 | 0.54 | 0.45 | 0.89 | 0.22 | 0.33 | -0.68 | 1.93 | 0.85 | 0.78 | 0.66
COc1ccc(CNC(=O)c2ccc(-c3cc(-c4nnc(C)o4)ccc3C)cc2)cc1 | 3.03 | 4.73 | 8.32 | 2.76 | 5.41 | 1.54 | 2.92 | 6.86 | 6.77 | 2.25 | 4.66 | 3.31 | 6.39 | 2.67 | 6.58 | -0.51 | 2.48 | 1.07 | -0.25 | 1.05
CCn1c(-c2nonc2N)nc2c(C#CC(C)(C)O)ncc(OC3CCNCC3)c21 | 11.7 | 2.64 | 23.8 | 0.79 | 1.22 | 3.53 | 10.6 | 3.69 | 14.8 | 12.2 | 45.9 | 20.7 | 71.4 | 0.88 | 2.99 | 2.3 | 8.85 | 2.94 | 4.65 | 2.46
CN1CCC(n2cnc(-c3ccc(F)cc3)c2-c2ccnc(N)n2)CC1 | 6.09 | 2.48 | 21.3 | 1 | 1.6 | 2.58 | 7.47 | 7.38 | 21.9 | -1.27 | 3.54 | 2.05 | 3.07 | 2.28 | 1.61 | 30.1 | 73.1 | 1.88 | 9.03 | 1.68
CC(C)(CO)CNC(=O)c1ccc2c(c1)/C(=N/Nc1ccc(S(N)(=O)=O)cc1)C(=O)N2 | 4.28 | 1.57 | 14.2 | -0.02 | -0.16 | 3.06 | 27.7 | -1.9 | 36 | 21.7 | 63.4 | 0.17 | 11 | 0.45 | -0.69 | -1.33 | 7.84 | 0.88 | 4.11 | 0.93
CC1=C(C(=O)Nc2cc(Cl)c3[nH]ncc3c2)C(c2ccc(C(F)(F)F)cc2)CC(=O)N1 (stereo not given) | -0.24 | -0.23 | -0.25 | 1.37 | 2.73 | 4.89 | 8.58 | 4.56 | 11.8 | 2.77 | 3.48 | 3.52 | 3.9 | 2.37 | 1.37 | 1.86 | 2.49 | 2.91 | 3.25 | 2.31
CC(=O)Nc1cccc(C#Cc2cncnc2Nc2ccc(OCc3cccc(F)c3)c(Cl)c2)c1 | 1.31 | 2.57 | -1.69 | 0.16 | -0.79 | 4.24 | 2.15 | 1.42 | 1.44 | 1.95 | 3.45 | 1.34 | 0.24 | 0.06 | -1.88 | -1.79 | 3.28 | 2.22 | 2 | 0.52
COc1cc(N2CCN(C(C)C)CC2)ccc1Nc1nc(Nc2ccc(F)cc2C(N)=O)c2cc[nH]c2n1 | 1.98 | 1.69 | 19.9 | 1.95 | 16 | 7.46 | 14.3 | 3.18 | 8.56 | 3.02 | 6.76 | 82.8 | 95.4 | 58.6 | 90.8 | 12.4 | 58.3 | 9.86 | 42.2 | 7.97
COC(=O)Nc1nc2ccc(S(=O)(=O)c3ccc(NC(=O)Nc4cc(C(F)(F)F)ccc4F)cc3)cc2[nH]1 | 0.73 | -0.65 | -1.2 | 0.38 | -0.4 | 2.55 | 3.12 | 0.97 | 0.1 | 2.66 | 3.98 | 2.57 | 0.57 | 0.12 | -0.82 | 2.65 | 5.12 | 2.34 | 2.83 | 1.08
